Calls of active or inactive are those of the source.
Tests used:
[1] = E. coli DRC41 culture turbidity changes, primary screen, E. coli filamentation inducer project, strain DRC41, OD650, 48 h (AID 1152);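 note: E. coli MC1000 strain DRC41 lacking acrAB efflux pump and sulA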; details: E. coli DRC41 (acrAB sulA), higher = more signal, called active from +8 up or from −8 down
[2] = small-molecule binders of probe aLefty1, primary screen, biochemical, small-molecule microarray, 635/667 nm fluorescence (AID 1153); details: higher = more signal;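 note: score merges spot fluorescence with signal-to-noise ratio from the scanned slide images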
[3] = PSAC antagonists in infected red cells, primary screen, cell-based, P. falciparum Indochina, OD700, 1 h (AID 1154); details: P. falciparum Indochina infected RBC osmotic lysis, higher = more signal, called active from +8 up or from −8 down
[4] = PSAC antagonists in infected red cells, primary screen, cell-based, P. falciparum Indochina, OD700, 2 h (AID 1155);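 note: lysis reports solute entry through the parasite surface anion channel PSAC; channel blockers reduce lysis of infected cells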; details: P. falciparum Indochina infected erythrocytes, osmotic lysis OD700; higher = more signal, called active from +8 up or from −8 down
[5] = osmotic lysis modulators in infected erythrocytes, primary screen, PSAC antagonist project, cell-based, P. falciparum Indochina, OD700, 3 h (AID 1156); details: higher = more signal, called active from +8 up or from −8 down
[6] = PSAC antagonists in infected red cells, primary screen, cell-based, P. falciparum Indochina, OD700, 18 h (AID 1157); details: P. falciparum Indochina infected erythrocytes, osmotic lysis OD700, 18 h; higher = more signal, called active from +8 up or from −8 down
[7] = modulators of S6 phosphorylation in cells, primary screen, cell-based, A549, cytoblot, luminescence, serum-stimulated (AID 1158); details: A549 phospho-S6 cytoblot, 5 h, higher = more signal;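 note: serum-stimulated A549 lung adenocarcinoma cells; signal is phosphorylated S6 detected by cytoblot immunostaining with HRP secondary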
[8] = biological target: NADPH oxidase 2 (Homo sapiens) (UniProt P04839); assay: NOX2-dependent H2O2 signal modulators, primary screen, NOX inhibitor project, cell-based, HEK293-NOX2, PMA-stimulated, Amplex Red fluorescence (AID 1159); details: 45 min, higher = more signal, called active from +8 up or from −8 down; note: test concentration not given here
NADPH oxidase 2 (Homo sapiens), sequence (P04839 whole entry, looked up): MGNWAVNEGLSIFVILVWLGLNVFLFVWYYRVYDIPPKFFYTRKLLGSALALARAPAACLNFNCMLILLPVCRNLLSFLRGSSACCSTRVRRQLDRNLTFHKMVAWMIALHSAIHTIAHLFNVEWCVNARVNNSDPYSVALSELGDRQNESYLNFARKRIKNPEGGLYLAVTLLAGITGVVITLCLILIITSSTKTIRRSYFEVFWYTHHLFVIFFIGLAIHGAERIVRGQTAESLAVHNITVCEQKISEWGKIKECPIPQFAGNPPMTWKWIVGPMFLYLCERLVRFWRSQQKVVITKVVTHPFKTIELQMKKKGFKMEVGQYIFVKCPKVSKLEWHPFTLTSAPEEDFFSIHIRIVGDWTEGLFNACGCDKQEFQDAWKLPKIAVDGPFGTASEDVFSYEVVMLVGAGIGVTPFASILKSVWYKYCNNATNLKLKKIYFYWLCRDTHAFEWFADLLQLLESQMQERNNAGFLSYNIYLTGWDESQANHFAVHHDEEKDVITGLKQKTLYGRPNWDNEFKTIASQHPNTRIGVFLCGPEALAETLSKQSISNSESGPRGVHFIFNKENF

[9] = biological target: NADPH oxidase 4 (Homo sapiens) (UniProt Q9NPH5); assay: NOX4-dependent H2O2 signal modulators, primary screen, NOX inhibitor project, cell-based, HEK293-NOX4, tetracycline-induced, Amplex Red fluorescence (AID 1160); details: 45 min, higher = more signal, called active from +8 up or from −8 down
NADPH oxidase 4 (Homo sapiens), sequence (Q9NPH5 whole entry, looked up): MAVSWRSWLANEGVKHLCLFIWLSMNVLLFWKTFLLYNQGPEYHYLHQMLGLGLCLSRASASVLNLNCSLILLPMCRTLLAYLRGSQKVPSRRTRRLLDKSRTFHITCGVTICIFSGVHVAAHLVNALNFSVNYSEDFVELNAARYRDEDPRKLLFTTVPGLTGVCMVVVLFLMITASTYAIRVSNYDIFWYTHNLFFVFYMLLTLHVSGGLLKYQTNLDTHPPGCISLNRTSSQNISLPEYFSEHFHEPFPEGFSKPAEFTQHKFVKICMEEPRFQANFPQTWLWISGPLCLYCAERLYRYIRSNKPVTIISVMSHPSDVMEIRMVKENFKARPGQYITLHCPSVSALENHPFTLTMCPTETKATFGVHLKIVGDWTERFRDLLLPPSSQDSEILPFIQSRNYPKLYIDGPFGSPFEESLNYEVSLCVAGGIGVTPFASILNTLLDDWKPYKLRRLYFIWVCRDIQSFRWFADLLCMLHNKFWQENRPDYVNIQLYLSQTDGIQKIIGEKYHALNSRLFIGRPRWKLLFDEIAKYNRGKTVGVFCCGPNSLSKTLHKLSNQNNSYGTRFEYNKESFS

[10] = biological target: NADPH oxidase 5 (Homo sapiens) (UniProt Q96PH1); assay: NOX5-dependent H2O2 signal modulators, primary screen, NOX inhibitor project, cell-based, HEK293-NOX5, Amplex Red fluorescence (AID 1161); details: HEK293-NOX5, ionomycin, 45 min, higher = more signal
NADPH oxidase 5 (Homo sapiens), sequence (Q96PH1 whole entry, looked up): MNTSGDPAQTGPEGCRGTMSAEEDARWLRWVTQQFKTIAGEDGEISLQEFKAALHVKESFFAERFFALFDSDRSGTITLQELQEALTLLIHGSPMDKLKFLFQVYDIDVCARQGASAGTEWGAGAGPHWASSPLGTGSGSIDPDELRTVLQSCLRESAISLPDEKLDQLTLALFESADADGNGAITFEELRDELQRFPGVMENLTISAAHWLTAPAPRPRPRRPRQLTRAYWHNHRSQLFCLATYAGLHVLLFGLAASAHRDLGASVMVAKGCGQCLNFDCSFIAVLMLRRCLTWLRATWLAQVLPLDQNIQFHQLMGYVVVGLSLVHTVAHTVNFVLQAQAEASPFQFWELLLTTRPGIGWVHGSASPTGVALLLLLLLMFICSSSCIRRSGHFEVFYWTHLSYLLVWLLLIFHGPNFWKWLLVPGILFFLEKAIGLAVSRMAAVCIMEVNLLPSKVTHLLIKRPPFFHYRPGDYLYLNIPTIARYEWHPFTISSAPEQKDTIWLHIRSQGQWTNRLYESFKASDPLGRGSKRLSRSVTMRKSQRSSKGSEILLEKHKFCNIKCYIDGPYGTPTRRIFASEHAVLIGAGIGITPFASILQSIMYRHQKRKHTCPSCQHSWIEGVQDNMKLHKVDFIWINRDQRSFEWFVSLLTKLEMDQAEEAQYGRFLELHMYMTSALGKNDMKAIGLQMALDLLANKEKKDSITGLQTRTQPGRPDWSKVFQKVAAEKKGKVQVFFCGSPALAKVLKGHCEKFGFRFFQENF

Structure (SMILES) | z-score [1] | composite z-score [2] | z-score [3] | z-score [4] | z-score [5] | z-score [6] | z-score [7] | z-score [8] | z-score [9] | z-score [10]
O=C1CCCC=C1C(O)CCCCBr (stereo not given) | 0.549 (inactive) | 0.155 | 3.79 (inactive) | 1.15 (inactive) | 1.02 (inactive) | 0.759 (inactive) | 0.231 | -0.772 (inactive) | 0.241 (inactive) | -0.921
O=C(NN=C1C[C@@H](O)[C@@H](O)[C@@H]2[C@@H]3C(=O)N(C[C@@H]4CCCO4)C(=O)[C@@H]3CC[C@@H]12)OCc1ccccc1 | 0.828 (inactive) | -0.24 | 0.423 (inactive) | -1.35 (inactive) | 0.449 (inactive) | -1.97 (inactive) | 2.18 | -0.532 (inactive) | 0.554 (inactive) | 0.8
CC(CCC(=O)OC[C@H]1O[C@H](C#Cc2ccccc2)C=C[C@@H]1Oc1ccc(C)cc1)=NO[C@H](C)c1cn([C@H](CO)Cc2ccccc2)nn1 | -0.757 (inactive) | -0.243 | 14.6 (active) | 2.79 (inactive) | 1.47 (inactive) | 1 (inactive) | -1.01 | -1.26 (inactive) | 0.432 (inactive) | 0.32
CCOC(=O)[C@H](CC(C)C)NC(=O)CCC1CC(OC(=O)NCc2cccc3ccccc23)CC2(CCCC(COC(=O)NCCc3ccc(Cl)cc3)O2)O1 (stereo not given in full) | 0.692 (inactive) | -0.14 | 3.31 (inactive) | 0.0962 (inactive) | -0.837 (inactive) | -0.466 (inactive) | 0.367 | 0.274 (inactive) | 0.623 (inactive) | 1.24
CCOC(=O)C1=NO[C@]2(C=C(Br)C3(OCCCO3)[C@H]3O[C@H]32)C1 | 0.209 (inactive) | -0.0075 | -0.228 (inactive) | 0.142 (inactive) | -0.348 (inactive) | 0.0748 (inactive) | -0.428 | 1.18 (inactive) | 0.492 (inactive) | 0.12
C#CCCCON=C1C[C@@H](O)[C@@H](O)[C@@H]2[C@@H]3C(=O)N(Cc4ccccc4)C(=O)[C@@H]3CC[C@@H]12 | 0.292 (inactive) | -0.0479 | 0.564 (inactive) | 0.579 (inactive) | -0.292 (inactive) | 0.06 (inactive) | -0.507 | -0.727 (inactive) | 0.47 (inactive) | 0.551
C#CCCCON=C1[C@H]2CCn3c(=O)n(-c4ccccc4)c(=O)n3[C@H]2[C@H](O)[C@@H]2O[C@H]12 | 0.555 (inactive) | -0.19 | 0.116 (inactive) | -1.22 (inactive) | 0.43 (inactive) | -2.27 (inactive) | 3.11 | -0.858 (inactive) | 0.137 (inactive) | 0.607
CC(C)=CCCC(C)=CCON=C1C[C@@H](O)[C@@H](O)[C@@H]2[C@@H]3C(=O)N(C[C@@H]4CCCO4)C(=O)[C@@H]3CC[C@H]12 | -0.249 (inactive) | -0.0501 | 2.57 (inactive) | 0.847 (inactive) | 0.193 (inactive) | 0.55 (inactive) | 0.659 | 0.0784 (inactive) | 0.256 (inactive) | -2.11
CO[C@@H]1COC(=O)CC=C[C@H](C)[C@H](OC)COC(=O)[C@H](C)NC(=O)CC=C[C@H]1C | 0.525 (inactive) | -0.012 | 0.0859 (inactive) | 0.0159 (inactive) | 0.704 (inactive) | 0.107 (inactive) | -0.0908 | -0.402 (inactive) | -0.249 (inactive) | -0.159
COC(=O)CC=C[C@@H](C)[C@@H](C=NOCC[C@@H]1C=C[C@H](OC(C)=O)[C@@H](COC(C)=O)O1)OC | -0.35 (inactive) | -0.0969 | 0.551 (inactive) | 0.239 (inactive) | -0.5 (inactive) | 0.171 (inactive) | -0.801 | 0.464 (inactive) | 0.934 (inactive) | 0.855
COc1cccc([C@H]2Oc3ccc(OC)cc3C(=NO[C@@H]3O[C@H](COC(C)=O)[C@@H](OC(C)=O)[C@H](OC(C)=O)[C@H]3OC(C)=O)[C@@H]2O)c1 | -1.34 (inactive) | -0.191 | 0.158 (inactive) | -0.0728 (inactive) | -0.362 (inactive) | 0.146 (inactive) | -1.09 | 0.484 (inactive) | 0.905 (inactive) | 0.486
CCOC(=O)[C@H](CC(C)C)NC(=O)CCC1CC(OC(=O)NCc2ccc3c(c2)OCO3)CC2(CCCC(COC(=O)NCC3CCCCC3)O2)O1 (stereo not given in full) | 0.192 (inactive) | 0.237 | 1.35 (inactive) | 0.0043 (inactive) | -0.116 (inactive) | -0.0704 (inactive) | 0.542 | -0.541 (inactive) | 0.563 (inactive) | 0.61
O=C1C[C@@H](O)[C@@H](O)[C@@H]2[C@@H]3C(=O)N(Cc4ccc5c(c4)OCO5)C(=O)[C@@H]3CC[C@H]12 | -0.116 (inactive) | -0.104 | 1.52 (inactive) | 0.14 (inactive) | -0.582 (inactive) | 0.207 (inactive) | -0.196 | -0.148 (inactive) | 0.314 (inactive) | -0.36
CC(C)=CCCC(C)=CCON=C1C[C@@H](O)[C@@H](O)[C@@H]2[C@@H]3C(=O)N(c4ccc(F)cc4F)C(=O)[C@@H]3CC[C@H]12 | -0.061 (inactive) | 0.173 | 13.7 (active) | 0.545 (inactive) | 2.8 (inactive) | -0.87 (inactive) | -0.0997 | -0.0501 (inactive) | -1.83 (inactive) | -4.58
CCOC(=O)[C@H](CC(C)C)NC(=O)CCC1CC(OC(=O)NCc2ccc3c(c2)OCO3)CC2(CCCC(COC(=O)NCC(c3ccccc3)c3ccccc3)O2)O1 (stereo not given in full) | 0.0056 (inactive) | -0.106 | 2.08 (inactive) | 0.316 (inactive) | -0.532 (inactive) | -0.071 (inactive) | -0.438 | -0.312 (inactive) | 1.03 (inactive) | 0.698
CON=Cc1ccc(C(=O)N2[C@H](c3ccc(C)cc3)[C@@H](C)CC[C@H]2C(=O)OC)cc1 | -0.134 (inactive) | -0.147 | 1.65 (inactive) | 1.25 (inactive) | 0.0014 (inactive) | 1.1 (inactive) | -0.0424 | -0.88 (inactive) | -0.304 (inactive) | -0.376
CCOC(=O)CCN1C(=O)[C@H]2[C@H]3[C@H](O)[C@H](O)CC(=NNC(=O)OCc4ccccc4)[C@@H]3CC[C@H]2C1=O | 0.809 (inactive) | -0.147 | 0.0026 (inactive) | -0.37 (inactive) | -0.371 (inactive) | -0.0393 (inactive) | 0.33 | -4.57 (inactive) | 0.0939 (inactive) | 0.181
CO[C@H]1COC(=O)[C@@H](C)COC(=O)[C@H](COCc2ccccc2)NC(=O)CC=C[C@H]1C | -1.17 (inactive) | -0.0654 | -0.262 (inactive) | 0.149 (inactive) | -0.0011 (inactive) | 0.156 (inactive) | 0.503 | -1.95 (inactive) | 0.126 (inactive) | 0.284
CC(C)CON=C1C[C@@H](O)[C@@H](O)[C@@H]2[C@@H]3C(=O)N(c4cccc(Oc5ccccc5)c4)C(=O)[C@@H]3CC[C@@H]12 | -0.211 (inactive) | -0.321 | 2.34 (inactive) | -0.696 (inactive) | 1.07 (inactive) | -1.36 (inactive) | 0.6 | -0.191 (inactive) | 0.352 (inactive) | -0.51
O=c1n(Cc2cc3c(cc2Cl)OCO3)c(=O)n2n1CC[C@@H]1C(=NOC[C@@H](O)COCc3ccco3)[C@H]3O[C@H]3[C@@H](O)[C@@H]12 | -0.289 (inactive) | 0.175 | 0.0384 (inactive) | 0.012 (inactive) | -0.258 (inactive) | -0.138 (inactive) | 0.393 | 0.0338 (inactive) | -1.95 (inactive) | -0.278
COc1cccc([C@H]2Oc3ccc(OC)cc3C(=NOC[C@@H](O)[C@H]3O[C@@H]4OC(C)(C)O[C@@H]4[C@H]3O)[C@@H]2O)c1 | -0.0985 (inactive) | -0.387 | 5.05 (inactive) | 0.458 (inactive) | -0.128 (inactive) | 0.537 (inactive) | -0.512 | -0.895 (inactive) | -0.776 (inactive) | -0.23
C[C@@H](c1ccccc1)N1C(=O)[C@H]2[C@H]3[C@H](O)[C@H](O)CC(=O)[C@H]3CC[C@H]2C1=O | 0.477 (inactive) | -0.196 | -0.74 (inactive) | 0.0593 (inactive) | -0.105 (inactive) | 0.0091 (inactive) | 0.297 | -0.522 (inactive) | 0.05 (inactive) | 0.811
CO[C@H]1COC(=O)CCC[C@@H](C)[C@H](OC)COC(=O)[C@@H](C)NC(=O)CC=C[C@@H]1C | 0.312 (inactive) | -0.0969 | -0.806 (inactive) | -0.912 (inactive) | 0.565 (inactive) | -1.59 (inactive) | 1.05 | -1.18 (inactive) | -2.55 (inactive) | -1.3
CCOC(=O)C1=NO[C@@]2(C=C(Br)C3(OCCCO3)[C@H]3O[C@H]32)C1 | 0.721 (inactive) | 0.026 | 0.123 (inactive) | 0.105 (inactive) | 0.157 (inactive) | -0.218 (inactive) | -0.235 | 0.925 (inactive) | -0.373 (inactive) | 0.43
CC[C@@H](c1ccccc1)n1c(=O)n2n(c1=O)[C@H]1[C@H](O)[C@@H]3O[C@@H]3C(=O)[C@H]1CC2 | 0.289 (inactive) | -0.101 | -0.48 (inactive) | -0.38 (inactive) | -0.0399 (inactive) | -0.139 (inactive) | -0.126 | -6.29 (inactive) | -0.0502 (inactive) | 0.324
Cc1ccc(S(=O)(=O)OC[C@H]2CN3[C@H](c4ccc(Br)cc4)[C@@H](C)CC[C@H]3C(=O)O2)cc1 | 0.399 (inactive) | -0.0501 | 3.18 (inactive) | 0.57 (inactive) | 0.896 (inactive) | 0.761 (inactive) | 0.0084 | 0.407 (inactive) | 0.484 (inactive) | -0.632
